HDAC3 inh – blocks human histone deacetylase 3 | 320,000 compounds, 0.15% hits | inhibition, % at 8.3 µM | recombinant HDAC3, fluorogenic peptide/trypsin coupled, fluorescence | O15379; in the data active = inhibition above about 26%, passing the limit was not always enough
Target sequence (O15379 whole entry, looked up): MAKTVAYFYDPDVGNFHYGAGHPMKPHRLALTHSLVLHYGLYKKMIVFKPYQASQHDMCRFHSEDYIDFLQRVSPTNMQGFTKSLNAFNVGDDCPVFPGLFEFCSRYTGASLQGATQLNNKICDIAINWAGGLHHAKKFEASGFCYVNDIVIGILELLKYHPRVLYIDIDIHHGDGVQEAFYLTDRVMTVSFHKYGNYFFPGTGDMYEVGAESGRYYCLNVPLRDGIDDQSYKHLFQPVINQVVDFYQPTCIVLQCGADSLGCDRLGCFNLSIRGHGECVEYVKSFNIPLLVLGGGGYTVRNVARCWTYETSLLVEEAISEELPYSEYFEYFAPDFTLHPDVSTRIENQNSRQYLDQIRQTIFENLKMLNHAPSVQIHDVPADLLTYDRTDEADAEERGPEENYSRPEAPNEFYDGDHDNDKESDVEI
CHT block – human CHT choline transport inhibition. B-score at 10 µM. Q9GZV3. 310,000 compounds, 0.86% hits. CHT-expressing cells, membrane potential dye, choline response; hits give low values;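 active = B-score over 3 SD under the library average, and starting fluorescence ratio not unusually high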;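 also: choline stimulus applied at its EC90 after an EC20 pre-addition; B-score computed on integrated fluorescence ratio after choline addition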
ANO1 block – inhibitors of mouse TMEM16A calcium-activated chloride channel; 310,000 compounds, 1.2% hits; HEK293 TMEM16A/YFP iodide influx fluorescence, ionomycin; normalized B-score (activity score, 25-100; higher = stronger inhibition) at 10 µM; Q8BHY3;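 active = ratio plate-corrected score three or more library SD toward inhibition, starting fluorescence score within five deviations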;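 also: score derived from kinetic fluorescence span divided by baseline fluorescence per well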
PHOSPHO1 inh – blocks human PHOSPHO1 phosphatase activity | Q8TCT1 | recombinant PHOSPHO1, absorbance phosphatase assay | inhibition, % at 13.3 µM | 290,000 compounds, 1.1% hits | AID 1565; in the data active = inhibition above about 60%
ANO1 activ – mouse TMEM16A channel activation, primary screen; Q8BHY3; HEK293 TMEM16A/YFP-H148Q/I152L, iodide quench fluorescence; hits give low values; B-score at 10 µM; 340,000 compounds, 0.3% hits; AID 623877;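 active = fluorescence-ratio B-score plate-corrected deviation score at least 3 library SD below zero, with starting fluorescence score within 5 deviations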;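 also: channel opened by trigger with iodide after compound preincubation; score built on the fluorescence ratio of max minus min over baseline; more negative score means more quench and so TMEM16A activation or potentiation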
CHT PAM – allosteric activators of human choline transporter CHT. CHT-expressing cells, membrane potential dye, choline EC20; hits give high values; LV-AA mutant CHT in HEK293 cells. B-score at 10 µM. 310,000 compounds, 0.49% hits. AID 488977;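 active = initial fluorescence not abnormally high and integrated response B-score, plate-corrected, over 3 SD above library mean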
TMEM16A reconf – reconfirmed blocker of mouse TMEM16A calcium-activated chloride channel; shares compounds with ANO1 block; HEK293 TMEM16A/YFP-H148Q, iodide quench fluorescence; ionomycin added to raise cell calcium; inhibition, % at 10 µM; 2,300 compounds, 39% hits;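 active = mean duplicate percent inhibition, scaled so buffer wells are 0 and the reference blocker 100, over three buffer SD above buffer mean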
TMEM16A Ca cntr – counter-screen for TMEM16A inhibitors: effect on calcium mobilization. shares compounds with ANO1 block. TMEM16A/YFP HEK293, Fluo4 calcium mobilization. calcium response (% of ionomycin), % at 10 µM. 2,300 compounds, 2% hits. AID 652231;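 active = duplicate-averaged calcium signal over 20% of the ionomycin maximum, relative to buffer baseline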;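 also: each well's signal is peak minus trough fluorescence divided by its pre-addition baseline; 0% = buffer wells and 100% = ionomycin wells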
YFP-HEK293 quench – counter-screen for TMEM16A inhibitors: effect in parental YFP-HEK293 cells. iodide YFP quench, ionomycin. shares compounds with ANO1 block. 2,300 tested, under 10 active. YFP ratio F(max-min)/F0 at 10 µM. AID 652233;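 active = yellow fluorescent protein signal ratio exceeding the buffer control mean by over 5 SD of those controls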;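 also: ratio is mean of duplicate wells from kinetic YFP trace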
ClC-1 rat inh – blocks the rat ClC-1 voltage-dependent chloride channel | shares compounds with ANO1 block | CHO ClC-1-YFP, iodide influx fluorescence quench; iodide control reads 0, buffer control 100 | ratio percent, % at 10 µM | 2,300 tested, under 10 active;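 active = duplicate-mean ratio percent above the mean of iodide-only control wells, which defines zero, plus 5 of their SD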;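 also: higher percent means stronger block of ClC-1 iodide influx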
* marks the source's active call; other numbers are inactive results; i = inactive; x = no result shown. Hits are enriched below; roughly 3.2% of the tested compounds scored in any of these assays.

SMILES	HDAC3 inh	CHT block	ANO1 block	PHOSPHO1 inh	ANO1 activ	CHT PAM	TMEM16A reconf	TMEM16A Ca cntr	YFP-HEK293 quench	ClC-1 rat inh
O=C(CSc1ccc2ccccc2n1)c1ccc2c(c1)OCO2	12	i	i	26	i	i	x	x	x	x
c1ccc2c(c1)OCC(c1csc3ncnc(N4CCCC4)c13)O2 (centres undefined)	3	i	25*	13	i	i	20%*	i	-0.96	-12
CN1CCCC1CCNc1ccc2sc3ccccc3c(=O)c2c1 (centres undefined)	-1	i	i	x	i	i	i	i	-0.73	6
COCCN1CCN(c2cc(-c3ccccc3)nc3cc(-c4cccc(F)c4)nn23)CC1	-4	i	100*	11	i	i	i	i	-1.1	-9
COc1ccc(-n2nc(C(=O)NCC(=O)NCC3COc4ccccc4O3)c3ccccc3c2=O)cc1OC (centres undefined)	-8	i	i	20	i	i	x	x	x	x
COc1ccc(NC(=O)C2CCCN2C(=O)OCc2ccccc2)c(OC)c1 (centres undefined)	x	i	i	18	i	i	x	x	x	x
Oc1c(C=Nc2cccnc2)sc2ccccc12	0	i	i	-18	i	i	i	i	-1	-5
Cc1ccc([N+](=O)[O-])cc1N	x	i	i	-23	i	i	x	x	x	x
CC(C)Cc1ccc(CN2CCCC(NC(=O)c3ccnn3C)C2)cc1 (centres undefined)	-1	i	25*	33	i	i	i	i	-1.2	-8
CSc1ccccc1OCc1cc(C(=O)N2CCC(c3ccncc3)CC2)no1	6	i	100*	33	i	i	i	i	-1.2	-20
Nc1nc(CN2CCN(c3ccccc3)CC2)nc(Nc2ccc(Cl)cc2)n1	15	i	25*	51	i	i	i	i	-1.1	-2
COc1cc(/C=N/NC(=O)Nc2ccccc2)ccc1OC(C)=O	12	i	i	-5	i	i	x	x	x	x
CCc1ccc(C(=O)C(C)OC(=O)Cn2[nH]c(=O)c3ccccc3c2=O)cc1 (centres undefined)	1	x	x	x	i	x	x	x	x	x
Cc1ccc(Cl)cc1NC(=O)Nn1cnnc1	0	i	i	36	i	i	x	x	x	x
Cc1cccc(Cc2c(C)nc3c(C(=O)N4CCN(Cc5ccc6c(c5)OCO6)CC4)cnn3c2C)c1	x	i	25*	56	i	i	i	i	-1.1	-5
CN(CC(=O)Nc1ccc(Cl)c(C(F)(F)F)c1)C(=O)Cc1n[nH]c(=O)c2ccccc12	-4	i	100*	x	i	i	26%*	i	-0.89	3
COc1cccc(C2=CC(c3cccc(OC)c3OC(F)F)n3nnnc3N2)c1 (centres undefined)	5	i	100*	18	i	i	i	i	-1	-3
COCCNC(=O)c1cc2c(=O)n(C)c3ccccc3c2n1C	-9	i	i	-11	i	i	x	x	x	x
CC(=O)Nc1ccc(NC(=O)CCCn2cnc3ccccc3c2=O)cc1	-3	i	i	27	i	i	x	x	x	x
CCN(CC)c1ccc(NC(=O)CCCCCN2C(=O)c3ccccc3C2=O)cc1	7	i	25*	-15	i	i	i	i	-0.9	-6
CC(C)(C)OC(=O)NCCCCCNC(=O)c1nc[nH]c1C(=O)NCc1ccc(CNC(=O)OC(C)(C)C)cc1	13	x	x	x	i	x	x	x	x	x
COc1ccc(CC2(CO)CCN(CC3=Cc4cc(Cl)ccc4OC3)CC2)cc1	-14	i	25*	24	i	i	16%*	i	-1	-22
Cc1ccc(CN2CCCNC2=O)cc1	7	i	i	4	i	i	x	x	x	x
CN(CC(=O)Nc1cccc(S(=O)(=O)N2CCCC2)c1)CC(=O)Nc1ccc(Cl)c(C(F)(F)F)c1	9	i	25*	x	i	i	i	i	-1.2	-2
CC(Oc1ccccc1)C(=O)Nc1nnc(S(=O)(=O)Nc2ccccc2)s1 (centres undefined)	7	i	100*	25	i	i	i	i	-0.83	-10
SMILES	HDAC3 inh	CHT block	ANO1 block	PHOSPHO1 inh	ANO1 activ	CHT PAM	TMEM16A reconf	TMEM16A Ca cntr	YFP-HEK293 quench	ClC-1 rat inh
CCOc1ccc(N=C2NC(=O)S/C2=C\c2ccc(N(C)C)cc2)cc1	-3	i	i	9	i	i	i	i	-0.92	28
COc1cccc(OC)c1-c1nn2c(-c3ccccc3Cl)nnc2s1	5	i	i	4	i	i	i	i	-1	-10
O=C(CCCc1nc2ccccc2s1)NCc1cccnc1	1	i	i	2	i	i	x	x	x	x
N#CC1(Cc2ccccc2)c2ccccc2C=CN1C(=O)c1ccccc1 (centres undefined)	13	i	100*	6	i	i	i	i	-1.2	-12
CC(C)OC(=O)c1ccc(COC(=O)CNC(=O)c2ccco2)cc1	4	i	i	14	i	i	x	x	x	x
CCCCCc1cc(O)c2c(C)cc(=O)oc2c1	3	i	100*	-10	i	i	16%*	i	-0.97	-8
Fc1cccc(F)c1-c1nc2c(s1)CCc1onc(-c3ccc(Br)cc3)c1-2	4	i	i	x	i	i	x	x	x	x
CCCc1[nH]nc2c1C1(CCOC1C)C(C#N)=C(N)O2 (centres undefined)	-1	i	25*	-6	i	i	i	i	-1.1	-12
CN1CCN(CC(=O)NC2CCCCC2)CC1	1	i	i	19	i	i	x	x	x	x
CCOC(=O)c1ccc(NC(=O)CCc2ccc(CC)o2)cc1	15	i	100*	11	i	i	i	i	-1.1	-8
CCOC(=O)c1ccc(NC(=O)Cn2ccc([N+](=O)[O-])n2)cc1	-5	i	i	8	i	i	x	x	x	x
Cn1c(=O)oc2cc(S(=O)(=O)N3CCN(C(=O)c4ccco4)CC3)ccc21	-8	i	100*	x	i	i	i	i	-1	-6
CCC(=O)N(CCC(c1ccco1)c1ccccc1OC)Cc1cccs1 (centres undefined)	11	i	100*	9	i	i	i	i	-1.1	-18
